Consider nine molecules from PubChem BioAssay (NCI).

Holding throughout (experiment): NCI-60 one-dose screen, 48 h (100 = growth as untreated, 0 = no growth, -100 = all killed)
Holding throughout (settings): 10 µM unless noted

Experiment [1] concerns NCI-H23 lung.
The test system of experiment [2] is NCI-H226 lung.
Experiment [3] has as its system NCI-H322M lung.
In experiment [4] the test system is HOP-62 NSCLC.
Experiment [5] deals with NCI-H460 lung.
The subject of experiment [6] is HOP-92 NSCLC.
For experiment [7], the system named is NCI-H522 lung.
Experiment [8] has as its system A549/ATCC NSCLC.
For experiment [9], the system named is 786-0 renal.
Experiment [10] concerns DU-145 prostate.
For experiment [11], the system named is K-562 leukemia.
The test system of experiment [12] is MALME-3M melanoma.
In experiment [13] the test system is MDA-MB-231 breast.
Experiment [14] relates to RXF 393 renal.
Experiment [15] concerns SF-268 CNS.
For experiment [16], the system named is SF-295 CNS.
The subject of experiment [17] is SF-539 CNS.
Experiment [18] has as its system UACC-257 melanoma.
Experiment [19] concerns M14 melanoma.

Molecules are shown by their SMILES. This is part of a sample that, as a whole, favours compounds with a hit. Of some 83,000 tested, about 20% had one in any assay.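 Single-dose data. Exposure time 48 hours. Values below 10 considered active.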 Unmarked numbers belong to inactive results. Activity calls are given as the source filed them.

On to `NS(=O)(=O)Oc1ccc(NC(=O)C23CC4CC(CC(C4)C2)C3)cc1Cl`, for which the growth in [1] was 101%; in experiment [2] it was 91.3%; in experiment [3], 104%; in experiment [4], 92.1%; in [5], 103%; in experiment [6], 87.6%. Further, the growth in experiment [7] is 75.8%; in experiment [8], 93.7%; in [9], 98.2%; in experiment [10] it was 99.8%; in [11], 94.6%; in experiment [12] it was 97.6%. The growth is 90.5% in experiment [13]; 111% in experiment [14]; 88.1% in experiment [15]; 101% in experiment [16]; 87.3% in experiment [17]; 90.2% in experiment [18]. Further, in experiment [19], the growth is 97.3%.

On to `C=C(C=O)C1CCC2(C(=O)O)CCC3(C)C(CCC4C5(C)CCC(O)C(C)(C)C5CCC43C)C12` (stereo unspecified), for which the growth in [1] is -52.1% (active); in experiment [2], 5.95% (active); in [3], 31.3%; in experiment [4], 14.8%; in [5], -12.8% (active); in experiment [6], 67.1%. For the same molecule, the growth was 24.2% in [7]; 34.1% in [8]; -37.3% (active) in experiment [9]; -38.4% (active) in experiment [10]; 13.6% in experiment [11]; 1.55% (active) in experiment [12]. Moreover, the growth in [13] is 32.6%; in experiment [14] it was -63.7% (active); in [15], 24.3%; in experiment [16], -6.97% (active); in [17], -43.4% (active); in experiment [18], -46.4% (active).

Turning to `Cc1cc(Cc2cc(C)cc(C(C)(C)C)c2O)c(O)c(C(C)(C)C)c1`, the growth in [1] was 23.3%; in experiment [2] it was 58.3%; in experiment [3] it was 75.7%; in experiment [4], 68.3%; in experiment [5] it was 8.85% (active); in experiment [6], 18.5%. Also, the growth was 29.9% in experiment [7]; 27.3% in [8]; 57% in experiment [9]; 43.5% in experiment [10]; 13% in experiment [11]; 67.1% in experiment [12]. Besides, the growth is 57.2% in experiment [13]; 40.9% in experiment [14]; 49.2% in experiment [15]; 6.54% (active) in experiment [16]; 62.4% in experiment [17]; 59.8% in experiment [18].

As for `COc1ccc(-c2nc3ncccn3c2/C=C/C(=O)c2cc(OC)c(OC)c(OC)c2)cc1`, the growth in experiment [1] was -19.6% (active); in experiment [2], -24.4% (active); in [3], 16.1%; in experiment [4] it was -12.4% (active); in experiment [5] it was -79.4% (active); in experiment [6], -0.213% (active). Also, the growth in experiment [7] is -44.6% (active); in experiment [8], 10.2%; in [9], -26% (active); in experiment [10], 2.9% (active); in experiment [11] it was 6.79% (active); in experiment [12], 61.8%. The growth in experiment [13] was 21.1%; in experiment [14] it was -24.4% (active); in [15], 13.4%; in experiment [16], -31.5% (active); in [17], -87.2% (active); in experiment [18], 41.2%.

Turning to `Cc1c2c(cn1Cc1ccccc1)CCc1cn(C)nc1-2`, the growth is 63.7% in experiment [1]; 95.3% in experiment [2]; 107% in experiment [3]; 92.1% in experiment [4]; 93.3% in experiment [5]; 40% in [6]. Also, the growth in experiment [7] was 78.3%; in experiment [8] it was 89.8%; in experiment [9], 81.8%; in experiment [10], 111%; in [11], 58.1%; in [12] it was 101%. In addition, the growth was 89.5% in experiment [13]; 83.9% in experiment [14]; 102% in [15]; 57.7% in experiment [16]; 83.1% in [17]; 79.3% in experiment [18].

Regarding `O=C1Nc2ccccc2/C1=N/N=C/c1ccc(OC2OC(CO)C(O)C(O)C2O)cc1` (stereo unspecified), the growth in [1] was 102%; in experiment [2] it was 104%; in experiment [3] it was 105%; in experiment [4], 103%; in experiment [5] it was 111%; in [6], 111%. In addition, the growth was 95% in experiment [7]; 102% in experiment [8]; 109% in experiment [9]; 114% in [10]; 98.3% in experiment [11]; 101% in [12]. Besides, the growth is 105% in experiment [13]; 114% in [14]; 102% in [15]; 110% in experiment [16]; 97.5% in experiment [17]; 106% in experiment [18]. In experiment [19], the growth is 108%.

On to `COc1ccc(-c2cncnc2N)cc1OC`, for which the growth in [1] was 108%; in experiment [2], 107%; in [3] it was 114%; in experiment [4], -100% (active); in [5] it was 98.6%; in experiment [6], 85.2%. The growth in experiment [7] is 105%; in experiment [8], 97.5%; in [9], 107%; in [10] it was 114%; in experiment [11], 103%; in [12], 111%. The growth is 112% in experiment [13]; 112% in experiment [14]; 103% in experiment [15]; 97.5% in experiment [16]; 107% in experiment [17]; 111% in [18]. Moreover, the growth in experiment [19] was 103%.

`CCN(CC)CCCC(C)NCc1ccccc1` (stereo unspecified): the growth in experiment [1] is 101%; in [2], 109%; in experiment [3], 88.1%; in experiment [4] it was 108%; in experiment [5], 106%; in experiment [6], 85.1%. Moreover, the growth in [7] is 73.3%; in [8], 99.5%; in experiment [9], 89.8%; in [10], 97.8%; in experiment [11] it was 118%; in experiment [12], 91.1%. Further, the growth was 105% in [13]; 135% in experiment [14]; 100% in experiment [15]; 101% in experiment [16]; 102% in [17]; 102% in experiment [18]. Further, the growth in experiment [19] was 91.4%.

Consider `COc1cc(C(=O)/C=C/c2c(-c3ccc(F)cc3)nc3ncccn23)cc(OC)c1OC`, for which the growth is 39.3% in [1]; 63.4% in experiment [2]; 69.9% in [3]; 68.1% in experiment [4]; 21.6% in experiment [5]; 23.6% in experiment [6]. In addition, the growth in [7] is -0.92% (active); in [8] it was 61.1%; in experiment [9], 70.7%; in [10], 31.8%; in experiment [11], 17.9%; in experiment [12], 50.7%. Moreover, the growth in experiment [13] was 64.4%; in experiment [14] it was 13.6%; in experiment [15], 51%; in experiment [16], 56.4%; in experiment [17] it was 28.5%; in experiment [18] it was 47%.
